We go through 3 molecules from PubChem BioAssay.

The source made the active and inactive calls.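 The calls were made as follows, unless noted: active = thallium flux through the channel raised or lowered by more than 3 SD from vehicle-only wells, actives on both sides; inactive = the rest.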

Assay [1] is described as follows: liver-stage malaria parasite growth inhibition, primary screen, cell-based, HepG2, luciferase luminescence, HepG2 viability (AID 624349; in the data active = parasite load remaining mostly below about 12%, no sharp cut-off; inactive = mostly above about 10%;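 also: 100% = mean of DMSO negative control wells on the same plate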). The following applies: P. berghei liver stage in HepG2, luciferase luminescence, concentration not given here; parasite load remaining: stronger effect = lower value; viability: measured here: HepG2 viability without parasites.
The nature of assay [2]: Cy5 fluorescence interference with SSB-bound oligo, artefact control for HCV NS3 helicase inhibitor project, biochemical, NIH Clinical Collection, E. coli SSB (AID 743268; call rule not given here).
In assay [3] the test system is Hepatitis C virus NS3 helicase. The assay is described as follows: HCV NS3 helicase inhibitors, primary screen, biochemical, fluorescence polarization, NIH Clinical Collection (AID 743270; call rule not given here). The conditions noted are these: NS3 helicase binding to Cy5-dT15 DNA, stronger effect = higher value, concentration not given here.
Assay [4] has as its target Single-stranded DNA-binding protein (Escherichia coli (strain K12)) (UniProt P0AGE0). Nature of the assay: E. coli SSB displacement from DNA, counter-screen for HCV NS3 helicase inhibitor project, biochemical, fluorescence polarization, NIH Clinical Collection (AID 743271; in the data active = inhibition above about 28%). The conditions noted are these: stronger effect = higher value, concentration not given here.
Assay [5] is described as follows: fluorescence interference in NS3h assay format, artefact control for HCV NS3 helicase inhibitor project, biochemical, NIH Clinical Collection (AID 743272; call rule not given here;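 also: HCV NS3 helicase with a Cy5 labelled single stranded DNA probe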). The conditions noted are these: fluorescence interference counterscreen, stronger effect = lower value. Background: Counterscreens check selectivity or assay interference.
Assay [6] is described as follows: modulation of C. elegans fzo-1 (AID 1259413; call rule not given here;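 also: fzo-1 mutant C. elegans worms in liquid wells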). The following applies: C. elegans fzo-1 modulator screen, mean read-out; stronger effect = higher value.
Assay [7] is described as follows: sensitizers of A549 cells to miR-34 induction, primary screen, imaging, A549 dox-inducible miR-34, nuclei and caspase counts (AID 1347080;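 active = compounds whose cell count with miR-34 switched on is under 0.7 times the count with it off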). The following applies: A549 miR-34 inducible, Hoechst nuclei count, 48 h.
Assay [8] in a line: viability rescue of complex I mutant cybrids, primary screen, cell-based, galactose medium, ATP luminescence (AID 1645843;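 active = z-score of at least 1.8 in each of two replicates, scored against plate mean and spread of sample wells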;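 also: positive z means more ATP and so rescue of galactose-driven cybrid death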). The conditions noted are these: complex I mutant cybrid cells, 72 h, stronger effect = higher value.
Assay [9] has as its system F380Y. The assay is described as follows: modulators of BK channel variants, profiling panel, selectivity assay, cell-based, U2OS BacMam, thallium flux, beta subunits (AID 1259406).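 Also: initial slope of Thallos dye fluorescence rise after thallium is added; log ratio against the mean of 0.3% DMSO vehicle wells on the same plate.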 The conditions noted are these: at 30 µM.
The subject of assay [10] is F380Y/beta1. The description is as above. The conditions noted are these: at 30 µM.
The subject of assay [11] is F380Y/beta2Delta. The description is as above. The conditions noted are these: at 30 µM.
Assay [12] has as its system F380Y/beta4. Described as above. The conditions noted are these: at 30 µM.
In assay [13] the target is Calcium-activated potassium channel subunit alpha-1 (Homo sapiens) + Leucine-rich repeat-containing protein 26 (Homo sapiens) (UniProt Q12791+Q2I0M4). Described as above. The following applies: F380Y/Slo1WT/gamma1, at 30 µM.
Assay [14] concerns R275C. The description is as above. The conditions noted are these: at 30 µM.
The subject of assay [15] is R275C/beta1. The assay is described as above. The following applies: at 30 µM.
In assay [16] the test system is R275C/beta2Delta. Described as above. The conditions noted are these: at 30 µM.
Assay [17] concerns R275C/beta4. The assay is described as above. The following applies: at 30 µM.
Assay [18] deals with R275C/Slo1WT/beta2. The assay is described as above. The following applies: at 30 µM.
Where [19] appears, read: stronger effect = lower value, cell number ratio, induced over uninduced.
The mark [20] stands for this setting: measured here: relative caspase fold change +Dox/-Dox.
Setting [21] is: measured here: total cells with miR-34 induction, stronger effect = lower value.
The mark [22] stands for this setting: measured here: total cells without miR-34 induction.

Calcium-activated potassium channel subunit alpha-1 (Homo sapiens) + Leucine-rich repeat-containing protein 26 (Homo sapiens), sequence (Q2I0M4 whole entry, looked up, one chain of several): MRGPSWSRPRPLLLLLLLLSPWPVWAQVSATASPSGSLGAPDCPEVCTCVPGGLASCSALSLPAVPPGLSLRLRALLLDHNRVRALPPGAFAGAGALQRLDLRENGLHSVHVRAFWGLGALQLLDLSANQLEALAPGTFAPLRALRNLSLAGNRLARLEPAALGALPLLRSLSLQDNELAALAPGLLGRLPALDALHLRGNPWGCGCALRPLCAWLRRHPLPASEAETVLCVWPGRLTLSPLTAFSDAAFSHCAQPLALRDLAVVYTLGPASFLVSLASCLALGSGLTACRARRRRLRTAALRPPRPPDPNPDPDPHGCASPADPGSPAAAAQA

In the case of `CC1(C)SC2C(NC(=O)Cc3ccccc3)C(=O)N2C1C(=O)O` (stereo unspecified), the parasite load remaining in [1] is 67.7% (inactive). Besides, the viability in [1] turned out to be 89.4%. Besides, the fluorescence ratio was 1.02 (inactive) in [2] and 1 (inactive) in assay [5]. Also, the results for the inhibition in assay [3] and in assay [4] were -1.36% (inactive) and 1.05% (inactive), respectively. Moreover, the mean signal in assay [6] is 247 (inactive). Further, the fold change in assay [7] (setting [19]) was 0.988 (inactive); in [7] (setting [20]), 2.34. Besides, the cell count in [7] (setting [21]) is 10600; in assay [7] (setting [22]) it was 10700. In addition, the z-score in assay [8] was -0.1 (inactive). The log fold change Tl+ flux in assay [9] was -0.0498 (inactive); in assay [10] it was -0.0346 (inactive); in [11], -0.00781 (inactive); in assay [12], 0.000902 (inactive); in assay [13], 0.0267 (inactive); in assay [14] it was 0.0404 (inactive). For the same molecule, the log fold change Tl+ flux in assay [15] is -0.00964 (inactive); in assay [16] it was 0.00389 (inactive); in assay [17], -0.0356 (inactive); in [18], -0.096 (inactive).

Consider `O=c1ncc(F)c[nH]1`, for which, in [1], the parasite load remaining is 102% (inactive). In assay [1], this molecule yielded a viability of 68.9%. The figures for the fluorescence ratio in assay [2] and in assay [5] were 1.06 (inactive) and 1.05 (inactive), respectively. Besides, the inhibition in assay [3] was 0.4% (inactive); in assay [4], -3.95% (inactive). Also, the mean signal in assay [6] is 283 (inactive). Further, the fold change in assay [7] (setting [19]) is 0.892 (inactive); in assay [7] (setting [20]), 1.42. The cell count in assay [7] (setting [21]) stood at 9920; in [7] (setting [22]), 11100. Besides, the z-score in [8] was 0.75 (inactive). Further, the log fold change Tl+ flux is -0.0112 (inactive) in assay [9]; 0.016 (inactive) in [10]; 0.0227 (inactive) in [11]; -0.00465 (inactive) in assay [12]; 0.0169 (inactive) in assay [13]; -0.0477 (inactive) in assay [14]. Besides, the log fold change Tl+ flux was 0.0224 (inactive) in [15], -0.0499 (inactive) in [16], 0.00687 (inactive) in assay [17] and -0.000391 (inactive) in assay [18].

Regarding `CC(=O)C1(O)CCC2C3CC(C)C4=CC(=O)C=CC4(C)C3(F)C(O)CC21C` (stereo unspecified), in assay [1], the parasite load remaining was 94.8% (inactive). For the same molecule, the viability in assay [1] is 93.8%. Besides, the fluorescence ratio in [2] was 1.07 (inactive); in [5], 1 (inactive). Besides, the inhibition is -0.45% (inactive) in assay [3] and -0.48% (inactive) in [4]. Moreover, the mean signal in [6] is 265 (inactive). Moreover, the fold change in assay [7] (setting [19]) is 0.925 (inactive); in assay [7] (setting [20]), 2.07. The values for the cell count in assay [7] (setting [21]) and in assay [7] (setting [22]) were 7970 and 8610, respectively. For the same molecule, the z-score in [8] was -0.02 (inactive). Moreover, the log fold change Tl+ flux in [9] is -0.0303 (inactive); in assay [10], 0.0429 (inactive); in assay [11], -0.0137 (inactive); in assay [12] it was -0.0225 (inactive); in assay [13], -0.014 (inactive); in assay [14], -0.0154 (inactive). Also, the log fold change Tl+ flux was 0.00875 (inactive) in [15], -0.0161 (inactive) in assay [16], 0.055 (inactive) in assay [17] and 0.00372 (inactive) in [18].

For orientation: viability means the share of living cells, or the viability signal relative to a control. As a reminder, the inhibition is the drop in the measured response relative to a control, in per cent.
